Results as given in PubChem BioAssay AID1347416 (National Center for Advancing Translational Sciences (NCATS), 2020).
In all, about 4,100 compounds went through this assay and about 1,600 (39%) were called active. Another 25% or so got no clear call; they are omitted. Calls come from the whole dose curve; as a rule, active = well fitted inhibition curve with a large enough effect; inconclusive = small, poorly fitted or top-dose-only effect; inactive = no such curve, though single readings can be large or run the other way. Some of the results follow. Entries that show only a call come without a potency.

Assay: qHTS Validation assay for Inhibitors of Plasmodium falciparum Dd2 growth in vitro; note: nearly all actives have a fitted effect of over 70% in size
Conditions: P. falciparum Dd2 in RBCs, SYBR Green growth, 72 h; series mostly up to 28.7 µM
How it was run: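 P. falciparum Dd2-infected red blood cells (2.5% hematocrit, 0.3% parasitemia) grown 72 h at 37 °C under 5% O2 with compounds in a titration, 29 uM to 0.5 nM final. Growth read as SYBR Green-1 fluorescence after ~16 h lysis; artesunate 300 nM as positive control.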
Potency is the fitted concentration of half-maximal effect.

SMILES | Potency
CCOc1ccc(CCNC(=O)Nc2ccccc2)cc1OCC | 5.31 µM (active)
O=C(Nc1ccc(Cl)cc1)Nc1ccc2c(c1)N1CCN=C1S2 | 5.31 µM (active)
CCc1noc(-c2cccn3c(CNC(=O)c4cccc(F)c4)nnc23)n1 | inactive
COc1ccc(-n2ccnc2SCC(=O)NO)cc1 | inactive
Cc1ccc(C(=O)N2CCCCCCNC(=O)[C@@H]3CCC[C@@H]32)s1 | inactive
CCCNc1c(NC(=O)COc2ccc(Cl)cc2)c(=O)oc2ccccc12 | inactive
COc1ccc(C2Sc3ccccc3NC3=C2C(=O)c2ccccc23)c(OC)c1OC (stereo unspecified) | 0.75 µM (active)
CC(C)c1noc(-c2cccn3c(CNC(=O)COc4ccc(F)cc4)nnc23)n1 | inactive
Cc1ccc(NC(=O)c2cc(C(=O)c3cc(Cl)ccc3O)cn(-c3ccc(C)cc3)c2=O)cc1 | 0.422 µM (active)
CCC(=O)C1=C(c2ccccc2)N(C(=O)CC)n2c(nnc2-c2ccccc2)S1 | 5.96 µM (active)
NC(=O)c1cccc(-c2ncc3c(n2)OCCN(Cc2ccc(F)cc2F)C3=O)c1 | inactive
CCOC(=O)C1=C(O)/C(=C/c2cc(C)n(-c3ccccc3)c2C)N=C1C | inactive
O=C(NCc1ccc(F)cc1)C1(CCO)CC12CCOCC2 (stereo unspecified) | inactive
CC(C)(C)c1ccc(C(=O)N2CCCC(c3nc4c(nnn4Cc4cccc(F)c4)c(=O)[nH]3)C2)cc1 (stereo unspecified) | 16.8 µM (active)
COc1ccc(CN2CCC3(CC(c4ccc(OC)cc4)=NO3)C2)cc1 (stereo unspecified) | inactive
CC(=O)NCCc1ncc(C)n1C1CCCCCC1 | inactive
CCCN(CCC)CCNC(=O)c1cc2c(-c3ccc(Cl)cc3)nn(C)c2s1 | 0.596 µM (active)
O=c1c(NCCc2ccccc2)c(-c2ccccc2)c1=O | inactive
COc1ccc(-c2ccc3c(n2)CN(Cc2csc(C)n2)C(=O)CO3)cc1F | inactive
Cc1noc(C)c1CCC(=O)NC1CCc2nn(CC3CC3)c(=O)n2CC1 (stereo unspecified) | inactive
Cc1cccc(OCC(=O)N2CCC(c3n[nH]c(=O)n3-c3ccccc3)CC2)c1 | inactive
CCOCCc1nnc(NC(=O)C(=O)c2cc(C)n(-c3ccc(C)c(C)c3)c2C)s1 | inactive
Cc1ccccc1OCCSc1nc2ccc(NC(=O)c3ccccc3)cc2s1 | 15 µM (active)
O=C(Nc1ccccc1F)N1CCCCCC1c1nc(-c2cccnc2)no1 (stereo unspecified) | inactive

SMILES | Potency
Cc1ccc(NC(=O)c2c(C)oc3ccc(O)c(CN(C)Cc4ccccc4)c23)c(C)c1 | 5.96 µM (active)
CN(CC1CCOC1)C(=O)Nc1ccc(Br)cc1 (stereo unspecified) | inactive
c1ccc(Cn2c(Sc3nnnn3-c3ccccc3)nnc2-c2ccccc2)cc1 | 7.5 µM (active)
COc1ccc(NC(=O)c2ccc3c(c2)n(C)c(=O)c2ccnn23)cc1OC | inactive
COc1ccc(C(=O)N2CCN(C(=O)C3CCCCC3)C[C@@H]2C(=O)N[C@H]2CCCNC2=O)cc1 | inactive
COc1cccc(CN2CCCN(Cc3ccncc3)C(c3ccccc3)CC(=O)NCC2)c1 (stereo unspecified) | 7.5 µM (active)
O=C(O)c1cccc(C2CCCN(C(=O)c3ccccc3-n3cccn3)C2)c1 (stereo unspecified) | inactive
O=C(NCCN1CCCCCC1)C1CCCN1S(=O)(=O)c1cccc2nsnc12 (stereo unspecified) | inactive
CCOc1cc(C(=O)Nc2nnc(CC)s2)ccc1OCC(=O)N1CCOCC1 | inactive
Nc1ccc2nc(-c3cccs3)[nH]c2c1 | inactive
CCc1nc(CN(C)C(C(=O)O)c2ccc(C(C)(C)C#N)cc2)no1 (stereo unspecified) | inactive
CCOC(=O)c1cccc(NC(=O)N2CC[C@@H](CC(=O)N[C@@H](CO)CC(C)C)[C@@H](CC)C2)c1 | inactive
Cc1cccc(CC(=O)N2CCCC(n3cc(-c4nc(-c5ccccc5)no4)nn3)C2)c1 (stereo unspecified) | inactive
COc1cccc(Cn2c(Oc3ccccc3)nc3c2c(=O)n(C)c(=O)n3C)c1 | 4.73 µM (active)
COc1cccc(-c2c(C#N)c(N)nc3c2c(C)nn3-c2ccccc2)c1O | 1.5 µM (active)
CCn1c2c(c(=N)c3ccccc31)CCC2 | 6.68 µM (active)
COc1cccc(CN2CCC3(CC2)OC(=O)N(Cc2ccccc2)C3(C)c2ccccc2)c1 (stereo unspecified) | 15 µM (active)
C1CCC(COCCc2noc(C3CNC3)n2)C1 | inactive
CCOc1ccccc1NC(=O)Cn1c(-c2ccccc2)nc(C)cc1=O | inactive
CC(C)c1ccc(OCc2ccc(C(=O)O)o2)cc1 | inactive
CN(CCc1ccccn1)c1ccc(-c2nc(COc3ccccc3)no2)cn1 | inactive
Cc1ccc(C(=O)Nc2sc3c(c2C(=O)O)CCCCC3)o1 | inactive
COc1ccc(-c2c(C#Cc3ccsc3)c3cc(-c4cccc5[nH]ccc45)ccc3n2C)cc1 | 6.68 µM (active)
COc1ccc(-c2noc(-c3cccn3CC(=O)Nc3ccccc3)n2)cc1F | 2.37 µM (active)

SMILES | Potency
OC(c1ccc(Cl)cc1)C(CN1CCOCC1)c1ccccc1 (stereo unspecified) | 2.99 µM (active)
Cc1ccc(C(=O)c2cc(C)sc2NC(=O)CN2CCN(C(=O)c3ccco3)CC2)cc1 | 7.5 µM (active)
Cc1cccc(-c2ccc3c(c2)C(=O)N2C[C@H](O)C[C@H]2C(=O)N3)c1C | inactive
CCn1ncc(Cl)c1C(=O)Nc1ccncc1 | inactive
O=C(NCc1ccc(F)cc1)c1c2c(nc3ccccc13)C(=O)N(C1CCCCC1)C2 | inactive
Cc1csc2nc(COc3ccc(NC(=O)COc4ccccc4F)cc3)cc(=O)n12 | inactive
CC1=C[C@@H](CNC2CC2)[C@H](C(C)C)C[C@H]1Cc1nnc(-c2ccc(C)cc2)o1 | 17.2 µM (active)
CCc1nc(NCc2cn[nH]c2-c2ccc(Cl)cc2)c2cnn(C)c2n1 | inactive
COc1ccc(-c2[nH]nc3ncc(-c4cccnc4)nc23)cc1F | 3.85 µM (active)
CCCCc1ccc(NC(=O)CSC2=C(C#N)C(c3ccco3)C3=C(CCCC3=O)N2)cc1 (stereo unspecified) | inactive
COCc1nc(-c2ccc(OC3CN(S(=O)(=O)c4ccccc4C)C3)cc2)no1 | inactive
CC1=C[C@@H](CN2CCOCC2)[C@H](C(C)C)C[C@H]1Cc1nnc(-c2ccc([N+](=O)[O-])cc2)o1 | 9.44 µM (active)
COc1ccccc1NC(=O)C(=O)NCCc1csc(-c2cccc(F)c2)n1 | inactive
Nc1ncnc2c1ncn2[C@H]1O[C@@H](CNS(=O)(=O)NC(=O)c2cccc(-c3noc(-c4ccccc4F)n3)c2)[C@H](O)[C@@H]1O | inactive
COc1ccc(OC)c(-n2c(-c3cccc(O)c3)n[nH]c2=S)c1 | 4.22 µM (active)
CCc1cccc(-n2c(=O)c3cccnc3n2CC(=O)NCc2ccccc2)c1 | 1.68 µM (active)
C#CCNC(=O)C[C@@H]1c2nc(NC(=O)OCC=C)sc2C[C@@H]2[C@](C)(CO)[C@H](O)CC[C@]21C | 15 µM (active)
Cc1cccc(NC2=C(NC(=O)c3ccccc3)C(=O)c3ccccc3C2=O)c1 | 0.944 µM (active)
CCn1cnc2c(Nc3cc(F)cc(F)c3)nc(C#N)nc21 | 2.37 µM (active)
CC(C)(C(=O)N1CCN(Cc2ccccc2)CC(O)C1)c1ccccc1 (stereo unspecified) | inactive
COc1ccc(NC(C)C(=O)Nc2cc(C(F)(F)F)ccc2N2CCOCC2)c(OC)c1 (stereo unspecified) | 0.842 µM (active)
CC(C)CNc1nnnc2c1sc1nc(N3CCOCC3)c3c(c12)CCCC3 | 15 µM (active)
CC(C)(C)Nc1nc(NC(C)(C)C)nc(-n2ccnc2)n1 | 4.73 µM (active)
CCN1CCN(c2cc(C)c3cc(NC(=O)c4cc(OC)c(OC)c(OC)c4)ccc3n2)CC1 | 1.33 µM (active)

SMILES | Potency
COc1cc2nc(SCc3ccc(F)cc3)n3nc(CCn4c(C)nc5ccccc54)nc3c2cc1OC | 2.99 µM (active)
Cc1ccc(-c2cc(=O)c3cc(C)ccc3[nH]2)cc1 | 10.6 µM (active)
Cc1cc(C)c(CNC(=O)c2cc(-c3cccnc3)cc3c2OCCN3C(C)C)c(=O)[nH]1 | 19.3 µM (active)
CCCCCCCc1c(C)nc(N2CCOCC2)[nH]c1=O | 5.31 µM (active)
CC(O)CNCCNCc1c(OCc2ccccc2)ccc2ccccc12 (stereo unspecified) | 8.41 µM (active)
NNC(=O)CN1C(c2cccc(Cl)c2)=Nc2ccc(Br)cc2C1c1ccccc1 (stereo unspecified) | 2.66 µM (active)
O=c1[nH]c(C2CCN(S(=O)(=O)/C=C/c3ccccc3)CC2)nc2c1nnn2Cc1ccc(F)cc1 | 13.3 µM (active)
CCN1CCN(c2cc(C)c3cc(NC(=O)c4cccc(Cl)c4)ccc3n2)CC1 | 4.73 µM (active)
O=C(Nc1ccc(F)cc1F)N1CCOc2ccc(CN3CCc4ccccc4C3)cc2C1 | 16.8 µM (active)
COCCN1C(=O)CCC2(CNC(=O)CCc3nc4ccccc4[nH]3)CCCC=C12 (stereo unspecified) | inactive
COc1ccc(CC(=O)N[C@@H]2CN(c3ccccn3)C[C@H]2CN(C)C)cc1 | inactive
Cc1ccccc1Nc1cc(C)c2c(O)cccc2n1 | 5.31 µM (active)
CCn1cc(C(=O)N2CCN(c3ccccc3)CC2)c(=O)c2cc(S(=O)(=O)N(C)C3CCCCC3)ccc21 | inactive
Cc1cccc(NC(=O)Cn2cnc(S(=O)(=O)N3CCCC3)c2)c1C | inactive
COc1ccc(CNCc2cc3c(C(C)(C)C)nn(-c4ccccc4)c3[nH]c2=O)cc1 | 0.842 µM (active)
CN(Cc1ccccc1)Cc1cc(C[C@@H]2CC[C@H](O)[C@@H](CNCc3ccccc3)O2)no1 | 4.73 µM (active)
Cc1ccccc1C(=O)NNc1ccc(-c2csnn2)cc1 | inactive
COc1ccc(OC)c(CCNC(=O)c2nc(-c3ccc(Cl)cc3)n3c2CCCCC3)c1 | inactive
Cc1ccccc1OCC(O)CN(Cc1ccccc1O)C1CCCCC1 (stereo unspecified) | 0.119 µM (active)
CCOc1ccccc1CN1CCC2(CCN(C(=O)OC)CC2)Oc2ccccc21 | inactive
COc1cc(O)c(C(CCN2CCN(c3ccccc3)CC2)c2ccc3c(c2)OCO3)c(OC)c1 (stereo unspecified) | 0.842 µM (active)
COc1cc(-c2nc(-c3c(C)noc3C)cc3c2cc(C)n3CCN(C)C)ccn1 | 17.2 µM (active)
COCCN1C(=O)c2ccccc2C(C(=O)Nc2nc3ccccc3[nH]2)C12CCCCC2 (stereo unspecified) | 4.73 µM (active)
COC(=O)c1ccc(NC(=O)Nc2cccc(F)c2)cc1 | inactive
